Test results as given in PubChem BioAssay (NCI).
The panel holds about 83,000 compounds, 20% with a hit somewhere; the sample as a whole holds those more often.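 The test compound was applied at a single concentration to cells in 96-well plates for 48 hours, and percent growth was recorded.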 Unmarked numbers belong to inactive results. Activity calls are given as the source filed them. Rule for the calls: active = growth percent below 10; inactive = the rest. Where a SMILES comes first, the peptide text is derived from it. Bridges are numbered along the chain shown (N, C = ends). [ ]: non-standard residue; d: D form. The star is where a group is joined. ξ: configuration not given here. ξNMePhe(4-NMe2) = CNC(Cc1ccc(N(C)C)cc1)C(=O)O; Picolinoyl(3-OH) = O=C(c1ncccc1O)*; ξPip(4-oxo) = O=C1CCNC(C(=O)O)C1; Phg = N[CH](C(=O)O)c1ccccc1; Abu = CC[CH](N)C(=O)O

system: A498 renal; assay: NCI-60 one-dose screen, 48 h (100 = growth as untreated, 0 = no growth, -100 = all killed); details: 10 µM

SMILES	growth
CC(=O)Nc1ccc(NC(C)=O)c2c1C(=O)c1ccccc1C2=O	91.1%
COc1cc2c3c(n(C)c(=O)c2cc1OC)-c1cc2c(cc1C3=O)OCO2	75.5%
CCN(CC)CCCC(C)Nc1ccnc(/C=C/c2ccc(Cl)cc2)c1 (stereo not given)	22.2%
O=C1c2ccccc2C(=O)c2c1ccc(C(=O)O)c2[N+](=O)[O-]	84%
O=[N+]([O-])c1ccccc1N=Nc1ccc(O)cc1O	139%
O=C1C=C(O)C(=O)C=C1O	92.4%
C/C=C/CC(C)C(O)C1C(=O)NC(CC)C(=O)N(C)CC(=O)N(C)C(CC(C)C)C(=O)NC(C(C)C)C(=O)N(C)C(CC(C)C)C(=O)NC(C)C(=O)NC(C)C(=O)N(C)C(CC(C)C)C(=O)N(C)C(CC(C)C)C(=O)N(C)C(C(C)C)C(=O)N1C (stereo not given)	-5.73% (active)
Cc1cc(=O)cc(C)n1-c1ccccc1	103%

system: CCRF-CEM leukemia; assay: as above; details: 10 µM

SMILES	growth
CCOC(=O)C(O)C(O)C(=O)OCC (stereo not given)	107%
Oc1ccc(Cc2ccccc2)c2cccnc12	1.19% (active)
CC1CCCC(CC(N)=O)CC1 (stereo not given)	90.4%
COc1cc(C(N)=O)cc(OC)c1OC	103%
Cc1ccc(/C(C#N)=C/c2ccc3c(c2)OCO3)cc1	65.8%
O=C(O)C(Cc1ccccc1)C(=O)O	97.9%
O=C1N(C[P+](c2ccccc2)(c2ccccc2)c2ccccc2)CCCN1C[P+](c1ccccc1)(c1ccccc1)c1ccccc1	107%
N/N=C(/Cc1ccccc1)NNC(N)=S	93.8%
CC1(O)CCCCC1O (stereo not given)	107%
CC1(C)/C(=C\CO)C2CCC1C2 (stereo not given)	92.3%
CCCCCCCCCCCCCCCCC1CC(=O)OC1=O (stereo not given)	96.5%
S=c1nn[nH]c2ccccc12	111%
CO[C@H]1C[C@@H]2CC[C@@H](C)[C@@](O)(O2)C(=O)C(=O)N2CCCC[C@H]2C(=O)O[C@H]([C@H](C)C[C@@H]2CC[C@@H](O)[C@H](OC)C2)CC(=O)[C@H](C)C=C(C)[C@@H](O)[C@@H](OC)C(=O)[C@H](C)C[C@H](C)/C=C/C=C/C=C1C	30.6%
CCS(=O)(=O)c1cc(=O)[nH]c(=O)[nH]1	110%
CCCNC(=O)c1ccc(S(N)(=O)=O)cc1	81.6%
CC(C)(O)C#CC#CC(C)(C)O	98.6%
CCC1NC(=O)C(NC(=O)c2ncccc2O)C(C)OC(=O)C(c2ccccc2)NC(=O)C2CC(=O)CCN2C(=O)C(Cc2ccc(N(C)C)cc2)N(C)C(=O)C2CCCN2C1=O (stereo not given) (tested in a mixture with another compound) ({Picolinoyl(3-OH)}-T[Abu]P[ξNMePhe(4-NMe2)][ξPip(4-oxo)][Phg]; ester 1-C; configuration not given here)	32%
[O-][N+](=Nc1cccc(Cl)c1)c1cccc(Cl)c1	111%
O=C(O)C(O)c1ccccc1 (stereo not given)	106%
COc1cc2c3c(n(C)c(=O)c2cc1OC)-c1cc2c(cc1C3=O)OCO2	29.5%
CCN(CC)CCCC(C)Nc1ccnc(/C=C/c2ccc(Cl)cc2)c1 (stereo not given)	6.37% (active)
N#CCCN(CCCN1CCOCC1)CN1C(=O)c2ccccc2C1=O	106%
Cc1cc(=O)cc(C)n1-c1ccccc1	92.4%

system: MOLT-4 leukemia; assay: as above; details: 10 µM

SMILES	growth
CC1=CC(=O)c2ccccc2C1=O	114%
CCOC(=O)C(O)C(O)C(=O)OCC (stereo not given)	104%
Oc1ccc(Cc2ccccc2)c2cccnc12	3.7% (active)
CC1CCCC(CC(N)=O)CC1 (stereo not given)	101%
COc1cc(C(N)=O)cc(OC)c1OC	84.5%
Cc1ccc(/C(C#N)=C/c2ccc3c(c2)OCO3)cc1	63.6%
O=C(O)C(Cc1ccccc1)C(=O)O	116%
O=C1N(C[P+](c2ccccc2)(c2ccccc2)c2ccccc2)CCCN1C[P+](c1ccccc1)(c1ccccc1)c1ccccc1	97.7%
N/N=C(/Cc1ccccc1)NNC(N)=S	98.4%
COc1ccc(C)cc1OC	110%
O=[N+]([O-])c1cccc(N=Nc2ccc(O)cc2O)c1	50.2%
CC1=NN(c2ccccc2)C(=O)/C1=C\N1CC(=O)NC1=S	102%
CC1(O)CCCCC1O (stereo not given)	103%
CC1(C)/C(=C\CO)C2CCC1C2 (stereo not given)	107%
CCCCCCCCCCCCCCCCC1CC(=O)OC1=O (stereo not given)	118%
S=c1nn[nH]c2ccccc12	108%
NC(=O)NC(=O)c1ccc(Cl)cc1	102%
CC1=C(/C=C/C(C)=C/C=C/C(C)=C/CO)C(C)(C)CCC1	97.9%
Cn1cnc2nc(Cl)nc(Cl)c21	35.8%
CC1(C)N=C(N)N=C(N)N1c1ccc(Cl)cc1	53.6%

SMILES	growth
O=C(/C=C\c1ccc(O)cc1)c1ccccc1	96.1%
CO[C@H]1C[C@@H]2CC[C@@H](C)[C@@](O)(O2)C(=O)C(=O)N2CCCC[C@H]2C(=O)O[C@H]([C@H](C)C[C@@H]2CC[C@@H](O)[C@H](OC)C2)CC(=O)[C@H](C)C=C(C)[C@@H](O)[C@@H](OC)C(=O)[C@H](C)C[C@H](C)/C=C/C=C/C=C1C	37.4%
C/C(O)=C(\C=N\C(N)=S)C(=O)Nc1ccccc1	103%
CCS(=O)(=O)c1cc(=O)[nH]c(=O)[nH]1	128%
CCCNC(=O)c1ccc(S(N)(=O)=O)cc1	109%
CC(C)(O)C#CC#CC(C)(C)O	90.7%
CCC1NC(=O)C(NC(=O)c2ncccc2O)C(C)OC(=O)C(c2ccccc2)NC(=O)C2CC(=O)CCN2C(=O)C(Cc2ccc(N(C)C)cc2)N(C)C(=O)C2CCCN2C1=O (stereo not given) (tested in a mixture with another compound) ({Picolinoyl(3-OH)}-T[Abu]P[ξNMePhe(4-NMe2)][ξPip(4-oxo)][Phg]; ester 1-C; configuration not given here)	42.2%
NNc1ccccc1C(=O)O	107%
[O-][N+](=Nc1cccc(Cl)c1)c1cccc(Cl)c1	125%
O=C(O)C(O)c1ccccc1 (stereo not given)	102%
CC(=O)Nc1ccc(NC(C)=O)c2c1C(=O)c1ccccc1C2=O	105%
COc1cc2c3c(n(C)c(=O)c2cc1OC)-c1cc2c(cc1C3=O)OCO2	18.3%
CCN(CC)CCCC(C)Nc1ccnc(/C=C/c2ccc(Cl)cc2)c1 (stereo not given)	13.3%
O=C1c2ccccc2C(=O)c2c1ccc(C(=O)O)c2[N+](=O)[O-]	93.5%
O=[N+]([O-])c1ccccc1N=Nc1ccc(O)cc1O	101%
O=C1C=C(O)C(=O)C=C1O	91.3%
N#CCCN(CCCN1CCOCC1)CN1C(=O)c2ccccc2C1=O	90.9%
C/C=C/CC(C)C(O)C1C(=O)NC(CC)C(=O)N(C)CC(=O)N(C)C(CC(C)C)C(=O)NC(C(C)C)C(=O)N(C)C(CC(C)C)C(=O)NC(C)C(=O)NC(C)C(=O)N(C)C(CC(C)C)C(=O)N(C)C(CC(C)C)C(=O)N(C)C(C(C)C)C(=O)N1C (stereo not given)	-4.07% (active)
Cc1cc(=O)cc(C)n1-c1ccccc1	102%
